# Data from PubChem BioAssay (NCATS).
# Inconclusive results are not listed. Where a call stands in place of a potency, no number is given. Activity calls are given as the source filed them. Calls follow the shape of the dose curve; as a rule, active = well fitted inhibition curve with a large enough effect; inconclusive = small, poorly fitted or top-dose-only effect; inactive = flat fitted curve, though single readings scatter.
# System: PC15
# Assay: qHTS profiling for inhibitors of Plasmodium falciparum proliferation (AID 504749); also: nearly all actives have a fitted effect of over 60% in size
# Conditions: P. falciparum in erythrocytes, SYBR Green DNA, 72 h; series mostly up to 28.7 µM
# Summary of the method: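 Quantitative HTS: compounds pinned into medium, infected erythrocytes added (0.3% parasitemia, 2.5% hematocrit), 72 h culture at 37 C under 5% CO2. Saponin/Triton lysis with SYBR Green I, overnight RT, then fluorescence read.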
row,Compound,Potency
1,CCC(=O)c1ccc(O)cc1,inactive
2,Cc1cc(CC(=O)O)n(C)c1C(=O)c1ccc(Cl)cc1,inactive
3,CC12CCC(CC1)C(C)(C)O2,inactive
4,COc1cc(C(=O)N2CCOCC2)cc(OC)c1OC,inactive
5,CCCOC(=O)c1ccccc1,inactive
6,OCC(O)CN1CCN(c2ccccc2)CC1 (stereo unspecified),inactive
7,O=C1NS(=O)(=O)c2ccccc21,inactive
8,CC(=O)Oc1ccc(C2(c3ccc(OC(C)=O)cc3)C(=O)Nc3ccccc32)cc1,inactive
9,CC(=O)Nc1ccc(/C=N/NC(N)=S)cc1,inactive
10,O=C(O)CC(O)C(=O)O (stereo unspecified),inactive
11,O=C(CCCN1CCN(c2ccccn2)CC1)c1ccc(F)cc1,inactive
12,CC1=C(/C=C/C(C)=C/C=C/C(C)=C/C(=O)O)C(C)(C)CCC1,inactive
13,Nc1nc2c(ncn2CCC(CO)CO)c(=O)[nH]1,inactive
14,O=C(O)c1ccccn1,inactive
15,Nc1ncnc2c1ncn2[C@@H]1O[C@H](CO)[C@@H](O)[C@H]1O,inactive
16,Cn1c(=O)c2c(ncn2CC2OCCO2)n(C)c1=O,inactive
17,NC(CSCC(=O)O)C(=O)O (stereo unspecified),inactive
18,O=C(O)c1ccccc1O,inactive
19,CCCCCCCCCCCCOS(=O)(=O)O,inactive
20,CCCCC(CC)COC(=O)c1ccccc1O (stereo unspecified),inactive
21,CC(O)CN(CCN(CC(C)O)CC(C)O)CC(C)O (stereo unspecified),inactive
22,Cc1ncc(COP(=O)(O)O)c(C=O)c1O,inactive
23,CC[C@@]1(c2ccccc2)NC(=O)N(C)C1=O,inactive
24,[O-][n+]1cccc(CO)c1,inactive
25,Oc1cccc(O)c1,inactive
26,CCn1cc(C(=O)O)c(=O)c2cnc(N3CCNCC3)nc21,inactive
